Many of the other results were omitted from the sample, so hits are more common in it than they were.
Dicer processing = inhibitors of Dicer pre-microRNA processing, primary screen, biochemical, cat-ELCCA, chemiluminescence. Endoribonuclease Dicer (Homo sapiens), Q9UPY3. z-score at 25 µM. 47,000 tested, 6% active. cat-ELCCA pre-miR-21 Dicer processing; hits give high values; in the data active = z-score above about 3, passing the limit was not always enough;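 note: plate controls were vehicle for no effect and no enzyme for full effect; higher signal means more uncleaved substrate so more Dicer inhibition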
* hit, by the source's call.

SMILES | Dicer processing
CCOC(=O)c1ccc(-n2nc(C)c(C(=O)OCC)c2C)cc1 | -2.48
COc1ccc(C2C(C(=O)c3cccs3)=C(O)C(=O)N2c2nncs2)cc1 (stereo not drawn) | -1.18
Nc1c(-c2n[nH]c(=S)n2-c2ccc(Cl)cc2)sc2nnc(-c3ccccc3)c(-c3ccccc3)c12 | -0.48
NC(=O)Cc1nc(-c2ccc(Br)cc2)cs1 | 3.22*
O=C(CCCO)CC(=O)c1ccc(F)cc1 | 0.83
Cc1cc(C)c(NC(=S)NCCCN2CCOCC2)c(C)c1 | 1.13
O=C(N1CCCC1)C1(c2ccccc2)CCOCC1 | 3.03*
COc1ccc(C2C(C#N)=C(N)OC3=C2C(=O)CC(C)(C)C3)cc1OCc1ccccc1 (stereo not drawn) | 3.02*
Nc1ccc2nc(-c3ccccc3)oc2c1 | 4*
COc1ccc(/C=C/c2nn3c(Cc4ccccc4)nnc3s2)cc1 | 0.34
C=CCSc1nnc2sc3ccccc3n12 | 0.61
COc1ccc(C2C(C(=O)OC(C)C)=C(C)NC3=C2C(=O)CC(c2ccccc2OC)C3)cc1OC (stereo not drawn) | -0.67
CN1CCc2c(sc3c2C(=O)NC(/C=C\c2ccccc2)N3)C1 (stereo not drawn) | 1.37
Cn1c(=O)c(C(=O)NCc2ccccn2)c(O)c2ccccc21 | 10.2*
Cc1ccc(-n2nnnc2SCCOc2ccc(C)c(C)c2)cc1 | 9.75*
COc1cc2c(cc1OC)CN(S(=O)(=O)c1ccc3c(c1)CCC(C)(C)O3)CC2 | -0.69
Cc1cc(C(F)(F)F)cc(-n2cc(C#N)c(N)n2)n1 | -1.05
Cc1cccc2c1NC(=O)C2(O)CC(=O)c1ccccc1 (stereo not drawn) | -0.04
Cc1cc(C)n2c(SCc3ccc(Br)cc3)nnc2n1 | 1.29
O=C1OC(N2CCN(C(c3ccccc3)c3ccccc3)CC2)c2ccccc21 (stereo not drawn) | 1.24
ONC(=Nc1cccc(C(F)(F)F)c1)c1ccccc1 | -0.29
CCCSC(=NCC)Nc1c(C)cccc1C | 0.82
O=c1[nH]c(=O)n(C2CCCO2)cc1F (stereo not drawn) | 1.7
CN(/N=C/c1ccc(Cl)cc1)c1cnn(C)c(=O)c1Cl | 1.3
CC(C)(C)c1cc2nc(C(F)(F)F)cc(SCCO)n2n1 | -0.4
SMILES | Dicer processing
Cc1cc(C(F)(F)F)nc2c(Cl)c(C3CC3)nn12 | 21.1
Cc1nc(-c2ccc(NS(=O)(=O)c3ccc(Cl)cc3)cc2)cs1 | 5.93*
Cc1ccc(/C(O)=C2\C(=O)C(=O)N(CCN3CCOCC3)C2c2cccnc2)cc1 (stereo not drawn) | 0.8
FC(F)(F)c1cccc(N2CCN(C3=Cc4ccccc4CC3)CC2)c1 | -3.45
N/C(=N/O)c1nccnc1Sc1ccc(Cl)cc1 | -1.7
Cc1cc(C)cc(OC(=O)c2ccc(Cl)c(Cl)c2)c1 | 1.47
Cn1c(-c2ccccc2)cccc1=O | 3.77*
O=C(Nc1cccc(Br)c1)c1ccn(C(=O)Nc2ccc(Cl)cc2)n1 | 0.74
CC(=O)c1nnn(-c2cc(C(F)(F)F)ccc2Cl)c1C | 1.49
CC(C)CC(NC(=O)c1ccco1)C(=O)O (stereo not drawn) | 5.17*
N#CCSc1nnc2c(n1)[nH]c1ccccc12 | -0.01
Nc1cc(Cl)ccc1C(=O)N1CCSCC1 | -0.56
O=C(CSc1nc2ccccc2s1)N1CCc2c([nH]c3ccccc23)C1C(F)(F)F (stereo not drawn) | -1.79
COc1ccc(-c2c(-c3ccc(OC)c(OC)c3)c(C)n(C)c2C)cc1OC | -0.69
CCCCc1c(C)nc2c(OC)cccc2c1SCCC(=O)O | 3.5*
Cc1nn(-c2ccc(C(F)(F)F)cn2)c(=O)o1 | -0.98
O=C(CSc1n[nH]c(=O)n1-c1cccc(F)c1)Nc1cc(Cl)cc(Cl)c1 | 0.29
Cc1onc(-c2ccccc2)c1NC(=O)O/N=C(\N)c1ccc(Cl)cc1 | 0.68
COc1ccc(C2=NN3C(C2)c2ccccc2OC3c2ccc(C)cc2)cc1OC (stereo not drawn) | 21.1
O=c1c2ccccc2cnn1-c1ccccc1 | 0.92
CCCS(=O)(=O)N1CCN(Cc2ccco2)CC1 | 2.05
CCOC(=O)c1cc(CC)sc1NC(=S)Nc1ccccc1C(F)(F)F | -0.97
N#Cc1c(-c2ccccc2)nc(SCc2ccccc2)[nH]c1=O | 0.36
COc1ccc(CCN2C(=O)CSC2=Nc2cc(Cl)cc(Cl)c2)cc1OC | -0.84
Cc1cc(=O)oc2cc(O)ccc12 | 0.16
SMILES | Dicer processing
COc1cc(N)c(Cl)cc1C(=O)OCCN1CCCCC1 | -0.67
CCN1C(=O)C2(/C(=C(/O)c3ccc(C)cc3)C(=O)C(=O)N2CCCOC)c2ccccc21 (stereo not drawn) | 3.27*
Cc1cccc(-c2nc3n(n2)C(c2ccc(O)cc2)C2=C(CCCC2=O)N3)c1 (stereo not drawn) | 0.2
COc1ccc(S(=O)(=O)NC2CCCCC2)cc1-c1nnc2c3ccccc3c(C)nn12 | 2.24
N#CC(C(=O)c1ccccc1)=C1SCCCS1 | 1.68
Cc1ccc(C(=O)CC2(O)C(=O)Nc3ccc(C)cc32)c(C)c1 (stereo not drawn) | -0.09
O=C1CC(NCCc2ccc(Cl)cc2)C(=O)N1c1ccc(Br)cc1 (stereo not drawn) | 4.59*
CN(C)Cc1c(O)ccc2c(=O)c(Oc3ccc4ccccc4c3)c(C(F)(F)F)oc12 | -0.51
COCCCNC(=S)N/N=C/c1ccc[nH]1 | -3.87
N#CC(C#N)Sc1nc2ccccc2[nH]1 | 2.25
Clc1ccccc1-c1ccc(-c2nn3c(-c4ccco4)nnc3s2)o1 | 0.62
COc1ccc(Cn2cnc3c2c(=O)n(C)c(=O)n3C)cc1 | -0.96
O=C(Cc1ccc(Cl)cc1)c1ccc(O)cc1O | 4.06*
NC(=O)c1sc(-c2ccccc2)cc1NS(=O)(=O)c1ccc(F)cc1 | -0.57
O=C(c1cccs1)N1CCN(c2ccnc3cc(Cl)ccc23)CC1 | 0.52
C=C(c1ccccc1)c1ccc(OC)cc1 | 0.46
Cn1ccnc1SCC(=O)c1ccc(F)c(F)c1 | 0.37
CCCCCc1c(O)nc(SCCN2CCOCC2)n(-c2ccccc2)c1=O | 3.34*
COC(=O)c1cc(C#N)c(SCC(=O)c2ccc(Cl)cc2)nc1C(OC)OC | -0.64
Cc1cc2n(n1)C(c1ccc(N(C)C)cc1)Nc1ccccc1-2 (stereo not drawn) | 1.27
Oc1ccc(F)cc1-c1ccnc2cc(-c3ccccc3)nn12 | 5.99
Cc1cc(C)c2[nH]c(=O)cc(C(=O)O)c2c1 | 0.03
C=CCOC(=O)C1=C(C)NC2=C(C(=O)CC(C)(C)C2)C1c1cccc(OC)c1 (stereo not drawn) | -0.33
COc1cc(Br)c(C[N+]2(CCOCCC3CC[C@H]4C[C@@H]3C4(C)C)CCOCC2)cc1OC (stereo partly drawn) | 0.18
CC(C)(C)c1cc(C(c2ccccn2)N2CCOCC2)cc(C(C)(C)C)c1O (stereo not drawn) | -0.14
CCOc1ccc(S(=O)(=O)Nc2ccccn2)cc1C | 0.48
COc1ccccc1C1CC(=O)C2=C(C1)NC(C)=C(C(=O)OC(C)C)C2c1coc2ccccc2c1=O (stereo not drawn) | 0.03
S=C(NC1CCCCC1)N1N=C2c3ccccc3CCC2C1c1cccs1 (stereo not drawn) | -2.84

Assay outcomes from PubChem BioAssay.
